SENP6 inh: SENP6 protease inhibitors, primary screen, biochemical, luminescence, uHTS. Sentrin-specific protease 6 (Homo sapiens), Q9GZR1. inhibition, % at 10 µM. 1.8% of 330,000 active. Recombinant SENP6 catalytic domain, aminoluciferin luminescence;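 active means inhibition above about 50% at the single tested dose, limit read from the data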;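 further: plate controls were DMSO wells with enzyme for no effect and DMSO wells lacking enzyme for full effect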
HSP90 refold inh: HSP90 inhibitors, primary screen, cell lysate, luminescence; Heat shock protein HSP 90 (rabbit reticulocyte lysate; luciferase refolding); Rabbit reticulocyte lysate, luciferase refolding luminescence, 3 h; AID 1789, 2009; 0.91% of 290,000 active; inhibition, % at 5.6 µM;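 active means inhibition above the screen-wide mean plus 3 SD, computed separately per campaign, cut at about 16% in these data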;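 further: 0% = DMSO wells and 100% = 60 µM geldanamycin wells; inhibitors lower the luminescence because luciferase stays unfolded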
SENP8 block-1: human SENP8 protease inhibitors, primary screen, biochemical, fluorescence, Nedd8 protein substrate, uHTS | Sentrin-specific protease 8 (Homo sapiens), Q96LD8 | recombinant SENP8 | inhibition, % at 20 µM | 0.64% of 360,000 active | AID 602440, 2012; in the data active means inhibition mostly above about 40%, no sharp cut-off; inactive means mostly below about 27%
Target sequence (Q96LD8 whole entry, looked up): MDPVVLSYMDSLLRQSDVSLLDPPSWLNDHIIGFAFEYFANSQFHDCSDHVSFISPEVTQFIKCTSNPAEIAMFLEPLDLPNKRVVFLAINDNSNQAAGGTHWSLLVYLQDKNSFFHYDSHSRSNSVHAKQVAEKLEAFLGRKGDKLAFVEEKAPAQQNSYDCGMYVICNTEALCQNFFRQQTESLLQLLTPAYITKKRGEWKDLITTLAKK
SENP7 block: SENP7 protease inhibitors, primary screen, biochemical, luminescence, uHTS; recombinant SENP7, Z-RLRGG-aminoluciferin luminescence, 40 min; inhibition, % at 5 µM; 1.5% of 330,000 active; Sentrin-specific protease 7 (Homo sapiens), Q9BQF6;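 active means inhibition above about 50% at the single test dose, limit read from the data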;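 further: plate controls were DMSO with enzyme for no effect and no enzyme buffer wells for full effect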
SENP8 block-2: SENP8 protease inhibitors, primary screen, biochemical, luminescence; Sentrin-specific protease 8 (Homo sapiens), Q96LD8; purified SENP8, Z-RLRGG-aminoluciferin cleavage; inhibition, % at 10 µM; 1.2% of 330,000 active; AID 2540, 2010; in the data active means inhibition above about 50%
HSP90 inh confirm: HSP90 inhibitors, confirmation, cell lysate, luminescence | inhibition, % at 5.9 µM | shares compounds with HSP90 refold inh | 64% of 2,300 active | rabbit reticulocyte lysate, luciferase refolding luminescence, 3 h; in the data active means inhibition above about 18%;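 further: 0% = vehicle wells and 100% = reference inhibitor wells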
luciferase ctr: firefly luciferase inhibitors, HSP90 counter-screen, confirmation, artefact control for HSP90 inhibitor project, biochemical, luminescence, triplicate; shares compounds with HSP90 refold inh; inhibition, % at 5.9 µM; 48% of 2,300 active; AID 1847, 2009; purified native firefly luciferase;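 active means inhibition above the mean inhibition of all tested sample wells plus 3 SD, cut at about 10% in these data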;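 further: 0% = DMSO with luciferase and 100% = wells lacking luciferase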
SENP8 confirm: SENP8 protease inhibitors, retest, confirmation, biochemical, luminescence, single concentration; shares compounds with SENP7 block; Recombinant SENP8, Z-RLRGG-aminoluciferin luminescence, 60 min; inhibition, % at 12.5 µM; 40% of 6,200 active; AID 488912, 2010;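 active means mean inhibition across replicates above about 50%, limit read from the data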
SENP6 conf: SENP6 protease inhibitors, confirmation, biochemical, luminescence, single concentration. shares compounds with SENP7 block. recombinant SENP6, Z-RLRGG-aminoluciferin luminescence. inhibition, % at 12.5 µM. 58% of 6,200 active. AID 488915, 2010
SENP7 conf: SENP7 protease inhibitors, retest, confirmation, biochemical, luminescence, single concentration; AID 488917, 2010; 69% of 6,200 active; inhibition, % at 12.5 µM; shares compounds with SENP7 block; recombinant SENP7, Z-RLRGG-aminoluciferin luminescence, 40 min
Casp3 select: caspase-3 protease inhibitors, confirmation, selectivity assay for SENP inhibitor project, biochemical, single concentration. shares compounds with SENP7 block. purified caspase-3, Z-DEVD-aminoluciferin luminescence, 60 min. inhibition, % at 12.5 µM. 60% of 6,200 active;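 active means mean inhibition above about 50%, limit read from the data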;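 further: plate controls were enzyme with DMSO for no effect and wells without caspase-3 for full effect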
Target sequence (P42574 28-227 limits assumed): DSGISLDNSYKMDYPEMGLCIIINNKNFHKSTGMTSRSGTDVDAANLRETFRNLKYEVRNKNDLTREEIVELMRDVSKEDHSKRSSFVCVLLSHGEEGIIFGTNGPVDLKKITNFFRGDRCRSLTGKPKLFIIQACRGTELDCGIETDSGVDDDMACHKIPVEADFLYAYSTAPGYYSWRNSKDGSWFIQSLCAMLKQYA
SENP luc ctr: interferes with luciferase luminescence in SENP counter-screen; shares compounds with SENP7 block; Pre-incubated SENP8/Z-RLRGG-aminoluciferin, luciferase luminescence interference; inhibition, % at 12.5 µM; 39% of 6,200 active; AID 488919;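 active means mean inhibition above about 50% when retested at one dose, limit read from the data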;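 further: plate controls were DMSO wells with completed reaction for no effect and substrate without enzyme for full effect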
An asterisk follows results filed as active; nt = not tested or not shown. In the library only some 2.7% were active in any assay of this set; here they are far more common.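 How the source made its calls, unless noted: active means mean inhibition above about 50% in the one-dose retest (limit read from the data); inactive means the rest.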

SMILES	SENP6 inh	HSP90 refold inh	SENP8 block-1	SENP7 block	SENP8 block-2	HSP90 inh confirm	luciferase ctr	SENP8 confirm	SENP6 conf	SENP7 conf	Casp3 select	SENP luc ctr
O=C(N[C@@H](Cc1ccccc1)C(=O)O)c1ccc(C(F)(F)F)cc1	3	8	5	-1	5	nt	nt	nt	nt	nt	nt	nt
Nc1[nH]c(C(=O)c2ccccc2)c(-c2ccccc2Br)c1C(=O)NCCc1c[nH]c2ccccc12	nt	nt	13	nt	nt	nt	nt	nt	nt	nt	nt	nt
COCCn1c(C)cc(C(=O)CSc2nc3ccccc3s2)c1C	54*	28*	2	-8	21	67*	68*	55*	47	80*	43	26
O=C(Nc1cccc(O)c1)c1noc2c1CCc1ccccc1-2	97*	40*	17	99*	96*	61*	54*	94*	96*	102*	94*	92*
COc1cc(/C=N/Nc2nc3ccccc3s2)cc([N+](=O)[O-])c1O	11	29*	42*	32	58*	-11	-30	5	15	4	14	1
O=C1NC(=O)/C(=C\c2ccc(OCc3cccc(C(=O)O)c3)c(Cl)c2)N1	95*	31*	-179	77*	90*	45*	50*	-16	93*	101*	30	71*
COc1cc(OC)cc(C(=O)N[C@H](C(=O)OCC(=O)Nc2ccc(OC)c(OC)c2)C(C)C)c1	-13	-3	2	-5	-3	nt	nt	nt	nt	nt	nt	nt
O=C(Nc1nc2ccccc2[nH]1)c1ccccc1OC(F)F	91*	30*	-250	91*	84*	55*	45*	87*	88*	100*	95*	90*
C=CCNc1sc(C(=O)C2CC2)c(N)c1C#N	-8	0	-14	7	-1	nt	nt	nt	nt	nt	nt	nt
Cc1cc(C(=O)COC(=O)c2n[nH]c3ccccc23)c(C)n1CC1CCCO1 (stereo not drawn)	86*	52*	21	13	87*	55*	54*	47	92*	99*	90*	77*
COc1c(O)cc2oc(-c3ccc(O)cc3)cc(=O)c2c1O	57*	nt	23	59*	49	nt	nt	63*	60*	88*	71*	71*
CCOC(=O)c1ccc(NC(=O)c2cnccn2)cc1	-19	1	-10	-7	-19	nt	nt	nt	nt	nt	nt	nt
O=C(Oc1ccc(Cl)c2cccnc12)c1cccc([N+](=O)[O-])c1	-3	-3	21	2	4	nt	nt	nt	nt	nt	nt	nt
COc1ccc(-c2cc3nc(CCl)[nH]c(=O)c3s2)cc1	94*	50*	-336	59*	83*	56*	59*	66*	91*	70*	82*	32
Cc1ccn2cc(-c3ccc(Br)cc3)nc2c1	92*	40*	-424	97*	94*	60*	62*	56*	94*	96*	94*	39
Cc1ccc2nc(-c3ccc(N)cc3)sc2c1	95*	50*	-459	98*	95*	69*	66*	96*	98*	102*	92*	45
CC(=O)N(/N=C1\Sc2ccccc2C1=O)c1cccc(C)c1	92*	40*	-13	93*	94*	76*	-25	-6	84*	58*	11	16
CS(=O)(=O)c1ccc(-c2cn3cc(C(=O)O)ccc3n2)cc1	60*	63*	-389	58*	55*	75*	3	10	66*	86*	36	56*
CN(C)/C=C1\Oc2ccc3ccccc3c2C1=O	13	2	-366	-1	1	nt	nt	nt	nt	nt	nt	nt
Cc1nc(C)c(C(=O)Nc2ncc([N+](=O)[O-])s2)o1	98*	47*	22	89*	95*	66*	41*	98*	98*	102*	98*	96*
Clc1ccc(/C=C/c2nc3ccccc3[nH]2)c(Cl)c1	100*	44*	-273	99*	97*	77*	72*	99*	100*	104*	98*	34
COc1ccc(-c2nsc3c(N4CCCCC4)ncnc23)cc1	67*	61*	-257	95*	92*	82*	63*	0	5	0	2	16
O=C1CSC(c2ccccc2Br)N1c1ccc(Cl)cn1 (stereo not drawn)	-5	-3	8	5	3	nt	nt	nt	nt	nt	nt	nt
O=C(NCCc1c[nH]c2ccccc12)c1cnc2n(c1=O)CCS2	15	0	19	-12	-7	nt	nt	nt	nt	nt	nt	nt
N#Cc1ccccc1OCC(=O)Nc1ccccc1C(=O)NC1CC1	-2	nt	-22	-2	0	nt	nt	nt	nt	nt	nt	nt
COc1ccc(/C(N)=N/OC(=O)c2ccco2)cc1	91*	41*	17	24	84*	60*	43*	89*	90*	98*	91*	86*
COc1ccc(C2CC(c3ccccc3)=NN2C(=O)COC(=O)C2CC2)cc1 (stereo not drawn)	4	-1	6	-2	-4	nt	nt	nt	nt	nt	nt	nt
CN=c1scc(-c2ccc(F)cc2)n1/N=C/c1ccc(O)c(O)c1	62*	20*	-31	12	46	42*	19*	75*	72*	86*	39	60*
O=C(Nc1cccc(O)c1)c1cc(-c2cccs2)on1	94*	31*	17	75*	85*	64*	57*	94*	94*	100*	92*	95*
C[C@H](CO)N1C[C@H](C)[C@@H](CN(C)S(=O)(=O)c2cn(C)cn2)Oc2c(NC(=O)Nc3ccc(C(F)(F)F)cc3)cccc2C1=O	2	nt	13	-4	-11	nt	nt	nt	nt	nt	nt	nt

Compound activity (PubChem BioAssay)
